# Experimental data from the supplement of paper PMC9844399.
# Where a name gives a salt, the structure may show the parent alone. Values without a mark were called inactive.
# Tested on: HeLa
# Assay: MALAT1 nuclear FISH intensity, robust Z-score vs DMSO; higher = more nuclear MALAT1 lncRNA, active = -3 or less
# Details: 10 µM; 6 h
# 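Also: High-content confocal imaging of branched-DNA amplified FISH in 384-well plates, Hoechst-defined nuclei, score is well value minus plate DMSO median over DMSO robust SD, four wells per compound.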
row,Structure (SMILES),MALAT1 nuclear FISH intensity
1,O=c1[nH]cc(F)c(=O)[nH]1 [Fluorouracil (5-Fluorouracil)],0.369
2,CN(C)CCC(c1ccc(Br)cc1)c1ccccn1 (configuration not stated) [Brompheniramine Maleate],0.169
3,C[n+]1ccccc1/C=N/O [Pralidoxime Chloride],0.0114
4,CCN(CC)CCNC(=O)c1ccc(N)cc1 [Procainamide],0.718
5,CCCCCCCCCCCCCC(=O)N[C@H](C)[C@@H](O)c1ccccc1 [D-erythro-MAPP],0.232
6,Cc1ccccc1C(OCCN(C)C)c1ccccc1 (configuration not stated) [Orphenadrine Citrate],0.3
7,Cc1nnc(C(C)C)n1C1C[C@H]2CC[C@@H](C1)N2CC[C@H](NC(=O)C1CCC(F)(F)CC1)c1ccccc1 (stereo in doubt) [Maraviroc],0.801
8,Cc1cc(C(=O)NNCc2ccccc2)no1 [Isocarboxazid],-0.791
9,COc1cc(C)c(/C=C/C(C)=C/C=C/C(C)=C/C(=O)O)c(C)c1C [Acitretin],-0.517
10,COCCOc1nc(-c2ccc(Cl)c(Cl)c2)n(-c2ccc(NC(=O)CCl)cc2)n1 [MI 2 (MALT1 inhibitor)],0.826
11,CCCC(=O)O[C@]1(C(=O)COC(C)=O)CC[C@H]2[C@@H]3C[C@H](F)C4=CC(=O)C=C[C@]4(C)[C@@]3(F)[C@@H](O)C[C@@]21C [Difluprednate],-0.0991
12,CCCCc1oc2ccccc2c1C(=O)c1cc(I)c(OCCN(CC)CC)c(I)c1 [Amiodarone hydrochloride],-0.769
13,CN[C@@H]1[C@H](O[C@H]2[C@H](O[C@H]3[C@H](O)[C@@H](O)[C@H](N=C(N)N)[C@@H](O)[C@@H]3N=C(N)N)O[C@@H](C)[C@]2(O)C=O)O[C@@H](CO)[C@H](O)[C@H]1O [Streptomycin Sulfate],-0.687
14,NC(=O)c1ncn([C@@H]2O[C@H](CO)[C@@H](O)[C@H]2O)n1 [Ribavirin],-0.394
15,CCCCC/C=C\C\C=C/C=C/C=C/CC(=O)CCCC(=O)O [5-Ketoeicosatetraenoic acid],-1.29
16,Cc1ccc(C(=O)c2cc(O)c(O)c([N+](=O)[O-])c2)cc1 [Tolcapone],-1.19

row,Structure (SMILES),MALAT1 nuclear FISH intensity
1,CC1(C)O[C@@H]2C[C@H]3[C@@H]4C[C@H](F)C5=CC(=O)CC[C@]5(C)[C@H]4[C@@H](O)C[C@]3(C)[C@]2(C(=O)CO)O1 [Flurandrenolide],0.893
2,Nc1ccn(C[C@@H](CO)OCP(=O)(O)O)c(=O)n1 [Cidofovir],-0.627
3,CC(C)C[C@@H](N)C(=O)O [D-Leucine],0.514
4,Clc1cccc(Cl)c1NC1=NCCN1,0.0792
5,COc1ccc(-n2c(SCCCN3C(=O)c4cccc5cccc(c45)C3=O)nnc2-c2ccncc2)cc1,-0.954
6,O=C(O)c1cc(-c2ccc(F)cc2F)ccc1O [Diflunisal],-0.983
7,Cc1coc2c1C(=O)C(=O)c1c-2ccc2c1CCCC2(C)C [Tanshinone IIA],-0.607
8,CC(C(C)N1CC(=O)NC(=O)C1)N1CC(=O)NC(=O)C1 (configuration not stated),-1.32
9,CCCCCC(=O)/C=C/C=C\C/C=C\C/C=C\CCCC(=O)O [15-Ketoicosatetraenoic acid],0.0827
10,CCCCC/C=C\C/C=C\C/C=C\C=C\[C@@H](O)CCCC(=O)O,0.216
11,CN1CC[C@@H](NC(=O)Nc2ccc(C#N)cc2)C[C@@H]1c1nc2ccccc2[nH]1,-0.295
12,Clc1ccc(CSC(Cn2ccnc2)c2ccc(Cl)cc2Cl)cc1 (configuration not stated) [Sulconazole Nitrate],0.433
13,CC(C)(C)NC[C@H](O)COc1nsnc1N1CCOCC1 [(S)-Timolol Maleate],0.518
14,Nc1c2c(nc3ccccc13)CCCC2,0.425
15,CC(C)c1c(C(=O)Nc2ccccc2)c(-c2ccccc2)c(-c2ccc(F)cc2)n1CC[C@@H](O)C[C@@H](O)CC(=O)O [Atorvastatin Calcium],-0.672
16,COC(=O)Nc1nc2cc(C(=O)c3cccs3)ccc2[nH]1 [Nocodazole],-0.638
